Assay results from PubChem BioAssay (EPA / NIEHS).
Records with an inconclusive call do not appear. Active and inactive are the calls of the source. How the source made its calls, unless noted: active means hit-call score of the fitted dose curve at least 0.9, where 1 is the maximum; inactive means score below 0.9.

Legend:
[1] = read-out: E-selectin (Homo sapiens) (UniProt P16581); test: BSK_3C_Eselectin: BioMAP Diversity Plus: 3C Assay for Eselectin Biomarker Activity (AID 2283015); details: primary human endothelial cells (HUVEC); actives raise or lower the signal
Outline: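 Endpoint derived by bidirectional fitting against DMSO vehicle; signal is ELISA-detected E-selectin from primary HUVEC at 24 h post-dosing, with parallel SRB staining (0.1% SRB, 560 nm) flagging cytotoxicity.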

[2] = read-out: Interleukin-1 alpha (IL1a), IL1A (gene 3552); test: BSK_BE3C_IL1a: BioMAP Diversity Plus: BE3C Assay for Interleukin-1 alpha (IL1a) Biomarker Activity (AID 2283016); details: primary human bronchial epithelial cells; actives raise or lower the signal
Outline: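 BE3C primary human bronchial epithelium; cpd 24 h; IL-1a by ELISA; bidirectional fit vs DMSO; parallel SRB (0.1% SRB, 10% TCA fix, 560 nm) for cytotoxicity.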

[3] = read-out: Monocyte Chemoattractant Protein-1 (MCP1), CCL2 (gene 6347); test: BSK_3C_MCP1: BioMAP Diversity Plus: 3C Assay for Monocyte Chemoattractant Protein-1 (MCP1) Biomarker Activity (AID 2283017); details: primary human endothelial cells (HUVEC); actives raise or lower the signal
Outline: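 Using human vascular primary endothelium, researchers measured MCP-1 by ELISA 24 h after treatment, with DMSO serving as negative control for bidirectional fitting.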

[4] = read-out: Monocyte Chemoattractant Protein-1 (MCP1), CCL2 (gene 6347); test: BSK_4H_MCP1: BioMAP Diversity Plus: 4H Assay for Monocyte Chemoattractant Protein-1 (MCP1) Biomarker Activity (AID 2283018); details: primary human endothelial cells (HUVEC); actives raise or lower the signal
Outline: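 ELISA read-out of MCP-1 from human vascular endothelial primary cells taken at 24 hours after compound exposure. Activity was fitted in both directions relative to DMSO, which served as negative control.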

[5] = read-out: Human Leukocyte Antigen - DR isotype (HLADR), HLA-DRA (gene 3122); test: BSK_3C_HLADR: BioMAP Diversity Plus: 3C Assay for Human Leukocyte Antigen - DR isotype (HLADR) Biomarker Activity (AID 2283019); details: primary human endothelial cells (HUVEC); actives raise or lower the signal
Outline: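 Compound added to primary HUVEC cultures, 24 h incubation, then HLA-DR determined by ELISA; endpoint derived by bidirectional fitting relative to DMSO negative control.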

[6] = read-out: Interleukin-8 (IL8), CXCL8 (gene 3576); test: BSK_3C_IL8: BioMAP Diversity Plus: 3C Assay for Interleukin-8 (IL8) Biomarker Activity (AID 2283020); details: primary human endothelial cells (HUVEC); actives raise or lower the signal
Outline: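 ELISA read-out of IL-8 from human umbilical vein endothelium, measured 24 h after chemical dosing. Activity is expressed relative to DMSO negative control, with both increases and decreases fitted.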

[7] = read-out: Monokine induced gamma interferon (MIG), CXCL9 (gene 4283); test: BSK_3C_MIG: BioMAP Diversity Plus: 3C Assay for Monokine induced gamma interferon (MIG) Biomarker Activity (AID 2283021); details: primary human endothelial cells (HUVEC); actives raise or lower the signal;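 on AC50: MIG protein level measured by immunoassay in the treated endothelial cultures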
Outline: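 Read-out is ELISA detection of MIG on human umbilical vein endothelial cells, taken 24 h after dosing. Gain or loss of signal was scored relative to DMSO controls using bidirectional curve fitting.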

[8] = BSK_3C_SRB: Viability Assessment in the BioMAP Diversity Plus: 3C Assay (AID 2283023); details: primary human endothelial cells (HUVEC);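 further: fitted both ways against DMSO so a hit may be signal rise or drop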
Outline: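 Overt cytotoxicity is gauged in parallel confluent HUVEC cultures by SRB total-protein staining at the time of biomarker measurement, 24 h after dosing. Gain or loss of signal is fitted versus DMSO.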

[9] = read-out: Matrix Metallopeptidase 1 (MMP1), MMP1 (gene 4312); test: BSK_BE3C_MMP1: BioMAP Diversity Plus: BE3C Assay for Matrix Metallopeptidase 1 (MMP1) Biomarker Activity (AID 2283024); details: primary human bronchial epithelial cells; actives raise or lower the signal
Outline: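 Human bronchial epithelial cells (BE3C system) exposed to compound for 24 h; MMP1 then quantified by ELISA. Activity was fitted in both directions relative to DMSO.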

[10] = BSK_3C_Vis: BioMAP Diversity Plus: 3C Assay for Morphology Visualization (AID 2283025); details: primary human endothelial cells (HUVEC);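 further: fitted both ways so gain or loss versus DMSO counts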;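 on AC50: light microscopy image of cell morphology used as background control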
Outline: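 Chemicals were added to primary human umbilical vein endothelium, cells were incubated 24 h, and morphology was then visualized by light microscopy. Gain or loss of signal was fitted bidirectionally relative to DMSO.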

[11] = read-out: Pselectin, SELP (gene 6403); test: BSK_4H_Pselectin: BioMAP Diversity Plus: 4H Assay for Pselectin Biomarker Activity (AID 2283026); details: primary human endothelial cells (HUVEC); actives raise or lower the signal
Outline: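 ELISA read-out of P-selectin on human umbilical vein endothelium after 24 h of dosing. Values derive from bidirectional fitting relative to DMSO. Parallel SRB protein staining flagged overt cytotoxicity.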

[12] = BSK_4H_SRB: Viability Assessment in the BioMAP Diversity Plus: 4H Assay (AID 2283027); details: primary human endothelial cells (HUVEC);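 further: cells exposed to compound for 24 h before staining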;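 on AC50: curves fitted both ways versus DMSO so AC50 may be loss or gain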
Outline: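 Human umbilical vein endothelial cells were dosed with chemical and, after 24 h, fixed with 10% TCA, stained with 0.1% sulforhodamine B, and read at 560 nm to give total protein as a cytotoxicity measure. Bidirectional fitting relative to DMSO control.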

[13] = BSK_BE3C_SRB: Viability Assessment in the BioMAP Diversity Plus: BE3C Assay (AID 2283028); details: primary human bronchial epithelial cells
Outline: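 SRB total-protein staining (0.1%, after TCA fixation) of chemically dosed human bronchial epithelial primary cells at 24 h; DMSO serves as the negative control for bidirectional curve fitting.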

[14] = read-out: Thrombomodulin, THBD (gene 7056); test: BSK_3C_Thrombomodulin: BioMAP Diversity Plus: 3C Assay for Thrombomodulin Biomarker Activity (AID 2283029); details: primary human endothelial cells (HUVEC); actives raise or lower the signal
Outline: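 Read-out is ELISA of thrombomodulin on human umbilical vein endothelium 24 h after chemical dosing. Gain or loss of signal is scored relative to DMSO. Overt cytotoxicity is checked in parallel cultures by sulforhodamine B staining.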

[15] = read-out: Urokinase-type plasminogen activator receptor (uPAR), PLAUR (gene 5329); test: BSK_4H_uPAR: BioMAP Diversity Plus: 4H Assay for Urokinase-type plasminogen activator receptor (uPAR) Biomarker Activity (AID 2283030); details: primary human endothelial cells (HUVEC); actives raise or lower the signal
Outline: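 Endpoint derived via bidirectional curve fitting against DMSO baseline; readout was ELISA detection of uPAR on umbilical vein endothelial cells at 24 h post-treatment, with SRB-stained parallel cultures assessing cytotoxicity.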

[16] = read-out: Vascular endothelial growth factor receptor 2 (Homo sapiens) (UniProt P35968); test: BSK_4H_VEGFRII: BioMAP Diversity Plus: 4H Assay for Vascular endothelial growth factor receptor 2 (VEGFR2) Biomarker Activity (AID 2283031); details: primary human endothelial cells (HUVEC); actives raise or lower the signal;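 on AC50: cell-surface VEGFR2 protein level quantified by ELISA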
Outline: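 In this multiplexed HUVEC system, biomarker ELISA was performed after 24 h chemical exposure. Parallel SRB staining (TCA fixation, 560 nm) tracked cytotoxicity; DMSO served as baseline.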

[17] = target: human Retinoid X Receptor beta (RXRb), RXRB (gene 6257) (UniProt P28702); test: ATG_RXRb_TRANS: Attagene TRANS-FACTORIAL HepG2 Assay for human Retinoid X Receptor beta (RXRb) (AID 2283013; active means hit-call score of the fitted dose curve at least 0.9, where 1 is the maximum)
Outline: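 Transfect HepG2 with GAL4-UAS multi-reporter constructs (chimeric NR-Gal4, TRANS format); dose compound 24 h; isolate RNA, RT-PCR, FAM primer extension, HpaI digest; quantify by capillary electrophoresis; positive direction vs DMSO.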

[18] = target: Retinoic acid receptor RXR-alpha (Homo sapiens) (UniProt P19793); test: ATG_RXRa_TRANS: Attagene TRANS-FACTORIAL HepG2 Assay for human Retinoid X Receptor alpha (RXRa) (AID 2283012; active means hit-call score of the fitted dose curve at least 0.9, where 1 is the maximum)
Outline: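 Transient transfection of human HepG2 with multiple GAL4-UAS reporter constructs; 24 h compound exposure; total RNA isolated, reverse-transcribed, PCR-amplified, 6-FAM labelled, HpaI-cut, resolved by capillary electrophoresis. Positive-direction fit versus DMSO.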

[19] = target: human Vitamin D Receptor (VDR), VDR (gene 7421) (UniProt P11473); test: ATG_VDR_TRANS: Attagene TRANS-FACTORIAL HepG2 Assay for human Vitamin D Receptor (VDR) (AID 2283022; active means hit-call score of the fitted dose curve at least 0.9, where 1 is the maximum)
Outline: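 Multiplexed TRANS reporter in HepG2; 24 h treatment; reporter mRNA by RT-PCR plus capillary electrophoresis; upregulation scored relative to DMSO.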

Measured: AC50

Chain of Retinoic acid receptor RXR-alpha (Homo sapiens) (P19793 whole entry, looked up, the tested form may be a part): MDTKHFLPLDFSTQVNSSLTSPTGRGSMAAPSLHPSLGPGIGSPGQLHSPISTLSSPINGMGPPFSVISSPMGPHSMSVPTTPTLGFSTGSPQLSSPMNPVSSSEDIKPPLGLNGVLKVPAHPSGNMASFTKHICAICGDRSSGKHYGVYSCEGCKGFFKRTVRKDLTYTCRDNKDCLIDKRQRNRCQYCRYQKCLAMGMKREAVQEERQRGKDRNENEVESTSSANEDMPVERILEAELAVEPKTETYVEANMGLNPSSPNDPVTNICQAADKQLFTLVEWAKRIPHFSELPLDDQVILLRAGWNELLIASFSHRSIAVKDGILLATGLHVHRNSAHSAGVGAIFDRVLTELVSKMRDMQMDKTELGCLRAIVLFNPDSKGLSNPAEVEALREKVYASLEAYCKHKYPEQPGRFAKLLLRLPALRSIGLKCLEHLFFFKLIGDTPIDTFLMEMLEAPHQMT
Chain of E-selectin (Homo sapiens) (P16581 whole entry, looked up): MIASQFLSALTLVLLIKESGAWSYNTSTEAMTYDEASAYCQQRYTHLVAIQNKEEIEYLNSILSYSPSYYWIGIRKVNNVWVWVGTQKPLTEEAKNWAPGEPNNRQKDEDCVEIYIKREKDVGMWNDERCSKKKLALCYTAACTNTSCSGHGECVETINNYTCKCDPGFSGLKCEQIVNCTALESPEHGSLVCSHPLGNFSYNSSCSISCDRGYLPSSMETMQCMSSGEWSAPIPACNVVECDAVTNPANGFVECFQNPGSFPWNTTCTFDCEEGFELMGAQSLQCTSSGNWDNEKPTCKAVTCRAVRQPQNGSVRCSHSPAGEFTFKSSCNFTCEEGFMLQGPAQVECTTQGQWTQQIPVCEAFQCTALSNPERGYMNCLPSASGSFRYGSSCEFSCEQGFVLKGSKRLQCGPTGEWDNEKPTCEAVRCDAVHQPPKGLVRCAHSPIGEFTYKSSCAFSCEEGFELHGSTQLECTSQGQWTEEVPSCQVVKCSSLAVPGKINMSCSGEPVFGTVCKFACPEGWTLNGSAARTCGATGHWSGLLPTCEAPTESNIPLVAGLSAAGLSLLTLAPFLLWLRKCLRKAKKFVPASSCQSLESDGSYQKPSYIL
Chain of human Vitamin D Receptor (VDR), VDR (gene 7421) (P11473 whole entry, looked up): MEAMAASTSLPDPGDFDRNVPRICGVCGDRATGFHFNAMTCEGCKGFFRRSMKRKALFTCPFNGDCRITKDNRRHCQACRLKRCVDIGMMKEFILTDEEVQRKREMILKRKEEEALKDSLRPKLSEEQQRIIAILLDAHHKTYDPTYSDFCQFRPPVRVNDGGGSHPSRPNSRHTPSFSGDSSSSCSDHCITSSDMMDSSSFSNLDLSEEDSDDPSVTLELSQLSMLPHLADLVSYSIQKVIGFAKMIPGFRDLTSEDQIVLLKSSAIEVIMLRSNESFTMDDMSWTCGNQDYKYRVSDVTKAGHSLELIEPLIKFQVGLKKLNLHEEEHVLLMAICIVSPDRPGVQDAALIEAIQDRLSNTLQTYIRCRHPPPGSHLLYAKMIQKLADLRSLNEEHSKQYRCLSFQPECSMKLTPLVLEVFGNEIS
Chain of human Retinoid X Receptor beta (RXRb), RXRB (gene 6257) (P28702 whole entry, looked up, the tested form may be a part): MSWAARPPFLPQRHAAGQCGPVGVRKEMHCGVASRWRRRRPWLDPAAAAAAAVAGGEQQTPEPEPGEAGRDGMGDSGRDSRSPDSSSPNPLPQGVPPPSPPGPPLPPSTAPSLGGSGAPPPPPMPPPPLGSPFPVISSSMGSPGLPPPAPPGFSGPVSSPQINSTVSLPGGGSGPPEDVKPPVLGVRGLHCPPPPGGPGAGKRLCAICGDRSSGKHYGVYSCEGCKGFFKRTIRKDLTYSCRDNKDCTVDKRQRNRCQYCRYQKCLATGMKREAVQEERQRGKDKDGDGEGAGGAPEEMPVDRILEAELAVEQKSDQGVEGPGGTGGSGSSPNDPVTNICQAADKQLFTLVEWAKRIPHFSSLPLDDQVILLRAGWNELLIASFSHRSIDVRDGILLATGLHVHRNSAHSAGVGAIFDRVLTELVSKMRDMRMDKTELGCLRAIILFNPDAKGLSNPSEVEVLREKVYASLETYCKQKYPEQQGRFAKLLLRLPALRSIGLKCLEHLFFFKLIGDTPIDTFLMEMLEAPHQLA

CCCCCCCCCCC
not listed: [17] | [18] | [19]
inactive: all other assays above

CN[C@H]1CC[C@@H](c2ccc(Cl)c(Cl)c2)c2ccc(S(N)(=O)=O)cc21
active: [1] 30.6 µM | [2] 30.3 µM | [3] 27.5 µM | [4] 20 µM | [5] 14.7 µM | [6] 23.9 µM | [7] 37.8 µM | [8] 16 µM | [9] 31.8 µM | [10] 14.4 µM | [11] 9.02 µM | [12] 18.2 µM | [14] 4.65 µM | [15] 20 µM | [16] 20 µM

CC(=O)OCCOCCOCCOC(C)=O
not listed: [18] | [19]
inactive: all other assays above

COc1cc(/C=C/C(=O)CC(=O)/C=C/c2ccc(O)c(OC)c2)ccc1O
inactive: [18] | [19]

COc1cc(-c2nc(NC(=O)c3cc4cc(C)cc(C)c4n3CC(=O)O)sc2CCC2CCCCC2)c(OC)cc1Cl
active: [1] 5.53 µM | [2] 3.38 µM | [3] 2.91 µM | [4] 5.38 µM | [5] 3.08 µM | [6] 5.83 µM | [7] 5.26 µM | [8] 2.92 µM | [9] 4.37 µM | [10] 4.08 µM | [11] 3.63 µM | [12] 4.62 µM | [14] 23.6 µM | [15] 4.62 µM | [16] 4.37 µM
inactive: [19]

C[C@]12C=CC(=O)C=C1CC[C@@H]1[C@@H]2C(=O)C[C@@]2(C)[C@H]1CC[C@]2(O)C(=O)CO
not listed: [13] | [17] | [18]
inactive: all other assays above

Clc1cc(Cl)c(Cl)cc1Cl
not listed: [17] | [19]
inactive: all other assays above

NC(=O)Cn1c(=O)cc(CCN2CCN(c3nccc4sccc34)CC2)c2ccc(F)cc21
active: [11] 3.25 µM | [12] 3.97 µM | [15] 0.496 µM
not listed: [8] | [13] | [17]
inactive: all other assays above

CCCCCCCCCCCCCCCCCC(=O)O
active: [8] 20 µM | [10] 39 µM
not listed: [13] | [15] | [17] | [18] | [19]
inactive: all other assays above
